Measurements as given in publication PMC11062922 (Nature Chemical Biology, 2023).
Like-named read-outs stand apart in the source and are kept apart here.

Key:
Conditions in all cases: read-out: apparent Kd, n = 1
PRKD1 = system: PRKD1
PTK2B = system: PTK2B
SIK3 = system: SIK3
SLK = system: SLK
[1] = compound concentrations:100 nM and 1000 nM (sheet 'Lestaurtinib' of Supplementary Table 1),run:Lestaurtinib_02748_R2,Plate:MR024
[2] = compound concentrations:100 nM and 1000 nM (sheet 'Lestaurtinib' of Supplementary Table 1),run:Lestaurtinib_02896_R3,Plate:MR030
[3] = compound concentrations:100 nM and 1000 nM (sheet 'Lestaurtinib' of Supplementary Table 1),run:Lestaurtinib_02339_R2,Plate:MR001
[4] = compound concentrations:100 nM and 1000 nM (sheet 'Lestaurtinib' of Supplementary Table 1),run:Lestaurtinib_02422_R1,Plate:MR006
[5] = compound concentrations:100 nM and 1000 nM (sheet 'Lestaurtinib' of Supplementary Table 1),run:Lestaurtinib_02443_R3,Plate:MR009
[6] = compound concentrations:100 nM and 1000 nM (sheet 'Lestaurtinib' of Supplementary Table 1),run:Lestaurtinib_02473_R3,Plate:MR010
[7] = compound concentrations:100 nM and 1000 nM (sheet 'Lestaurtinib' of Supplementary Table 1),run:Lestaurtinib_02496_R1,Plate:MR013
[8] = compound concentrations:100 nM and 1000 nM (sheet 'Lestaurtinib' of Supplementary Table 1),run:Lestaurtinib_02496_R2,Plate:MR013
[9] = compound concentrations:100 nM and 1000 nM (sheet 'Lestaurtinib' of Supplementary Table 1),run:Lestaurtinib_02496_R3,Plate:MR013
[10] = compound concentrations:100 nM and 1000 nM (sheet 'Lestaurtinib' of Supplementary Table 1),run:Lestaurtinib_02748_R1,Plate:MR024
[11] = compound concentrations:100 nM and 1000 nM (sheet 'Lestaurtinib' of Supplementary Table 1),run:Lestaurtinib_03172_R3,Plate:MR031
[12] = compound concentrations:100 nM and 1000 nM (sheet 'Lestaurtinib' of Supplementary Table 1),run:Lestaurtinib_02367_R3,Plate:MR003
[13] = compound concentrations:100 nM and 1000 nM (sheet 'Lestaurtinib' of Supplementary Table 1),run:Lestaurtinib_02381_R3,Plate:MR004
[14] = compound concentrations:100 nM and 1000 nM (sheet 'Lestaurtinib' of Supplementary Table 1),run:Lestaurtinib_02422_R3,Plate:MR006
[15] = compound concentrations:100 nM and 1000 nM (sheet 'Lestaurtinib' of Supplementary Table 1),run:Lestaurtinib_02438_R2,Plate:MR008
[16] = compound concentrations:100 nM and 1000 nM (sheet 'Lestaurtinib' of Supplementary Table 1),run:Lestaurtinib_02482_R3,Plate:MR011
[17] = compound concentrations:100 nM and 1000 nM (sheet 'Lestaurtinib' of Supplementary Table 1),run:Lestaurtinib_02566_R3,Plate:MR014

Lestaurtinib
potency estimated from few doses (PRKD1; compound concentrations:100 nM and 1000 nM (sheet 'Lestaurtinib' of Supplementary Table 1),run:Lestaurtinib_02741_R1,Plate:MR023): 13.3 nM | potency estimated from few doses (PRKD1; compound concentrations:100 nM and 1000 nM (sheet 'Lestaurtinib' of Supplementary Table 1),run:Lestaurtinib_02741_R3,Plate:MR023): 17.5 nM | potency estimated from few doses (PRKD1; [1]): 208 nM | potency estimated from few doses (PRKD1; compound concentrations:100 nM and 1000 nM (sheet 'Lestaurtinib' of Supplementary Table 1),run:Lestaurtinib_02748_R3,Plate:MR024): 254 nM | potency estimated from few doses (PRKD1; compound concentrations:100 nM and 1000 nM (sheet 'Lestaurtinib' of Supplementary Table 1),run:Lestaurtinib_02795_R3,Plate:MR022): 193 nM | potency estimated from few doses (PRKD1; [2]): 141 nM | potency estimated from few doses (PTK2B; [3]): 971 nM | potency estimated from few doses (PTK2B; [4]): 859 nM | potency estimated from few doses (PTK2B; compound concentrations:100 nM and 1000 nM (sheet 'Lestaurtinib' of Supplementary Table 1),run:Lestaurtinib_02437_R3,Plate:MR007): 800 nM | potency estimated from few doses (PTK2B; [5]): 928 nM | potency estimated from few doses (PTK2B; [6]): 58.4 nM | potency estimated from few doses (PTK2B; compound concentrations:100 nM and 1000 nM (sheet 'Lestaurtinib' of Supplementary Table 1),run:Lestaurtinib_02487_R1,Plate:MR012): 209 nM | potency estimated from few doses (PTK2B; [7]): 974 nM | potency estimated from few doses (PTK2B; [8]): 703 nM | potency estimated from few doses (PTK2B; [9]): 966 nM | potency estimated from few doses (PTK2B; compound concentrations:100 nM and 1000 nM (sheet 'Lestaurtinib' of Supplementary Table 1),run:Lestaurtinib_02572_R1,Plate:MR015): 615 nM | potency estimated from few doses (PTK2B; compound concentrations:100 nM and 1000 nM (sheet 'Lestaurtinib' of Supplementary Table 1),run:Lestaurtinib_02572_R2,Plate:MR015): 666 nM | potency estimated from few doses (PTK2B; [10]): 954 nM | potency estimated from few doses (PTK2B; [11]): 1240 nM | potency estimated from few doses (SIK3; compound concentrations:100 nM and 1000 nM (sheet 'Lestaurtinib' of Supplementary Table 1),run:Lestaurtinib_02339_R3,Plate:MR001): 1990 nM | potency estimated from few doses (SIK3; [12]): 2180 nM | potency estimated from few doses (SIK3; compound concentrations:100 nM and 1000 nM (sheet 'Lestaurtinib' of Supplementary Table 1),run:Lestaurtinib_02381_R2,Plate:MR004): 2120 nM | potency estimated from few doses (SIK3; [13]): 1930 nM | potency estimated from few doses (SIK3; compound concentrations:100 nM and 1000 nM (sheet 'Lestaurtinib' of Supplementary Table 1),run:Lestaurtinib_02407_R3,Plate:MR005): 1890 nM | potency estimated from few doses (SIK3; compound concentrations:100 nM and 1000 nM (sheet 'Lestaurtinib' of Supplementary Table 1),run:Lestaurtinib_02422_R2,Plate:MR006): 1760 nM | potency estimated from few doses (SIK3; [14]): 1570 nM | potency estimated from few doses (SIK3; compound concentrations:100 nM and 1000 nM (sheet 'Lestaurtinib' of Supplementary Table 1),run:Lestaurtinib_02437_R2,Plate:MR007): 1400 nM | potency estimated from few doses (SIK3; compound concentrations:100 nM and 1000 nM (sheet 'Lestaurtinib' of Supplementary Table 1),run:Lestaurtinib_02438_R1,Plate:MR008): 1800 nM | potency estimated from few doses (SIK3; [15]): 1720 nM | potency estimated from few doses (SIK3; compound concentrations:100 nM and 1000 nM (sheet 'Lestaurtinib' of Supplementary Table 1),run:Lestaurtinib_02438_R3,Plate:MR008): 1330 nM | potency estimated from few doses (SIK3; compound concentrations:100 nM and 1000 nM (sheet 'Lestaurtinib' of Supplementary Table 1),run:Lestaurtinib_02443_R1,Plate:MR009): 1970 nM | potency estimated from few doses (SIK3; compound concentrations:100 nM and 1000 nM (sheet 'Lestaurtinib' of Supplementary Table 1),run:Lestaurtinib_02443_R2,Plate:MR009): 1960 nM | potency estimated from few doses (SIK3; [5]): 964 nM | potency estimated from few doses (SIK3; [6]): 1240 nM | potency estimated from few doses (SIK3; [16]): 1570 nM | potency estimated from few doses (SIK3; compound concentrations:100 nM and 1000 nM (sheet 'Lestaurtinib' of Supplementary Table 1),run:Lestaurtinib_02487_R2,Plate:MR012): 1700 nM | potency estimated from few doses (SIK3; [7]): 956 nM | potency estimated from few doses (SIK3; [9]): 1300 nM | potency estimated from few doses (SIK3; compound concentrations:100 nM and 1000 nM (sheet 'Lestaurtinib' of Supplementary Table 1),run:Lestaurtinib_02566_R1,Plate:MR014): 1420 nM | potency estimated from few doses (SIK3; [17]): 1460 nM | potency estimated from few doses (SIK3; compound concentrations:100 nM and 1000 nM (sheet 'Lestaurtinib' of Supplementary Table 1),run:Lestaurtinib_02577_R1,Plate:MR016): 1590 nM | potency estimated from few doses (SIK3; compound concentrations:100 nM and 1000 nM (sheet 'Lestaurtinib' of Supplementary Table 1),run:Lestaurtinib_02577_R2,Plate:MR016): 1630 nM | potency estimated from few doses (SIK3; compound concentrations:100 nM and 1000 nM (sheet 'Lestaurtinib' of Supplementary Table 1),run:Lestaurtinib_02577_R3,Plate:MR016): 1960 nM | potency estimated from few doses (SIK3; compound concentrations:100 nM and 1000 nM (sheet 'Lestaurtinib' of Supplementary Table 1),run:Lestaurtinib_02584_R2,Plate:MR017): 1420 nM | potency estimated from few doses (SIK3; compound concentrations:100 nM and 1000 nM (sheet 'Lestaurtinib' of Supplementary Table 1),run:Lestaurtinib_02584_R3,Plate:MR017): 1300 nM | potency estimated from few doses (SIK3; compound concentrations:100 nM and 1000 nM (sheet 'Lestaurtinib' of Supplementary Table 1),run:Lestaurtinib_02601_R1,Plate:MR018): 1820 nM | potency estimated from few doses (SIK3; compound concentrations:100 nM and 1000 nM (sheet 'Lestaurtinib' of Supplementary Table 1),run:Lestaurtinib_02601_R2,Plate:MR018): 1650 nM | potency estimated from few doses (SIK3; compound concentrations:100 nM and 1000 nM (sheet 'Lestaurtinib' of Supplementary Table 1),run:Lestaurtinib_02606_R2,Plate:MR019): 1760 nM | potency estimated from few doses (SIK3; compound concentrations:100 nM and 1000 nM (sheet 'Lestaurtinib' of Supplementary Table 1),run:Lestaurtinib_02624_R1,Plate:MR020): 1910 nM | potency estimated from few doses (SIK3; compound concentrations:100 nM and 1000 nM (sheet 'Lestaurtinib' of Supplementary Table 1),run:Lestaurtinib_02724_R1,Plate:MR021): 1300 nM | potency estimated from few doses (SIK3; compound concentrations:100 nM and 1000 nM (sheet 'Lestaurtinib' of Supplementary Table 1),run:Lestaurtinib_02724_R2,Plate:MR021): 1320 nM | potency estimated from few doses (SIK3; compound concentrations:100 nM and 1000 nM (sheet 'Lestaurtinib' of Supplementary Table 1),run:Lestaurtinib_02724_R3,Plate:MR021): 1350 nM | potency estimated from few doses (SIK3; compound concentrations:100 nM and 1000 nM (sheet 'Lestaurtinib' of Supplementary Table 1),run:Lestaurtinib_02741_R2,Plate:MR023): 1300 nM | potency estimated from few doses (SIK3; [10]): 1410 nM | potency estimated from few doses (SIK3; [1]): 1490 nM | potency estimated from few doses (SIK3; compound concentrations:100 nM and 1000 nM (sheet 'Lestaurtinib' of Supplementary Table 1),run:Lestaurtinib_02752_R1,Plate:MR025): 1430 nM | potency estimated from few doses (SIK3; compound concentrations:100 nM and 1000 nM (sheet 'Lestaurtinib' of Supplementary Table 1),run:Lestaurtinib_02752_R2,Plate:MR025): 1720 nM | potency estimated from few doses (SIK3; compound concentrations:100 nM and 1000 nM (sheet 'Lestaurtinib' of Supplementary Table 1),run:Lestaurtinib_02765_R2,Plate:MR026): 1360 nM | potency estimated from few doses (SIK3; compound concentrations:100 nM and 1000 nM (sheet 'Lestaurtinib' of Supplementary Table 1),run:Lestaurtinib_02766_R1,Plate:MR027): 1130 nM | potency estimated from few doses (SIK3; compound concentrations:100 nM and 1000 nM (sheet 'Lestaurtinib' of Supplementary Table 1),run:Lestaurtinib_02768_R3,Plate:MR028): 1510 nM | potency estimated from few doses (SIK3; compound concentrations:100 nM and 1000 nM (sheet 'Lestaurtinib' of Supplementary Table 1),run:Lestaurtinib_02795_R1,Plate:MR022): 2150 nM | potency estimated from few doses (SIK3; compound concentrations:100 nM and 1000 nM (sheet 'Lestaurtinib' of Supplementary Table 1),run:Lestaurtinib_02802_R1,Plate:MR029): 1990 nM | potency estimated from few doses (SIK3; compound concentrations:100 nM and 1000 nM (sheet 'Lestaurtinib' of Supplementary Table 1),run:Lestaurtinib_02802_R3,Plate:MR029): 1720 nM | potency estimated from few doses (SIK3; [2]): 1210 nM | potency estimated from few doses (SIK3; compound concentrations:100 nM and 1000 nM (sheet 'Lestaurtinib' of Supplementary Table 1),run:Lestaurtinib_03172_R1,Plate:MR031): 1420 nM | potency estimated from few doses (SIK3; compound concentrations:100 nM and 1000 nM (sheet 'Lestaurtinib' of Supplementary Table 1),run:Lestaurtinib_03172_R2,Plate:MR031): 1540 nM | potency estimated from few doses (SIK3; [11]): 1130 nM | potency estimated from few doses (SIK3; compound concentrations:100 nM and 1000 nM (sheet 'Lestaurtinib' of Supplementary Table 1),run:Lestaurtinib_03252_R1,Plate:MR032): 1350 nM | potency estimated from few doses (SIK3; compound concentrations:100 nM and 1000 nM (sheet 'Lestaurtinib' of Supplementary Table 1),run:Lestaurtinib_03252_R2,Plate:MR032): 1130 nM | potency estimated from few doses (SIK3; compound concentrations:100 nM and 1000 nM (sheet 'Lestaurtinib' of Supplementary Table 1),run:Lestaurtinib_03260_R2,Plate:MR033): 1420 nM | potency estimated from few doses (SLK; [3]): 859 nM | potency estimated from few doses (SLK; compound concentrations:100 nM and 1000 nM (sheet 'Lestaurtinib' of Supplementary Table 1),run:Lestaurtinib_02364_R2,Plate:MR002): 1540 nM | potency estimated from few doses (SLK; compound concentrations:100 nM and 1000 nM (sheet 'Lestaurtinib' of Supplementary Table 1),run:Lestaurtinib_02364_R3,Plate:MR002): 1370 nM | potency estimated from few doses (SLK; compound concentrations:100 nM and 1000 nM (sheet 'Lestaurtinib' of Supplementary Table 1),run:Lestaurtinib_02367_R1,Plate:MR003): 1350 nM | potency estimated from few doses (SLK; compound concentrations:100 nM and 1000 nM (sheet 'Lestaurtinib' of Supplementary Table 1),run:Lestaurtinib_02367_R2,Plate:MR003): 1300 nM | potency estimated from few doses (SLK; [12]): 1530 nM | potency estimated from few doses (SLK; [13]): 1210 nM | potency estimated from few doses (SLK; compound concentrations:100 nM and 1000 nM (sheet 'Lestaurtinib' of Supplementary Table 1),run:Lestaurtinib_02407_R2,Plate:MR005): 1670 nM | potency estimated from few doses (SLK; [4]): 1150 nM | potency estimated from few doses (SLK; [14]): 1360 nM | potency estimated from few doses (SLK; [15]): 1420 nM | potency estimated from few doses (SLK; [5]): 992 nM | potency estimated from few doses (SLK; [16]): 1420 nM | potency estimated from few doses (SLK; [8]): 1310 nM | potency estimated from few doses (SLK; [9]): 1620 nM | potency estimated from few doses (SLK; [17]): 1130 nM | potency estimated from few doses (SLK; compound concentrations:100 nM and 1000 nM (sheet 'Lestaurtinib' of Supplementary Table 1),run:Lestaurtinib_02572_R3,Plate:MR015): 1790 nM
